Results from PubChem BioAssay (NCATS).
Inconclusive results are not listed. Activity calls are given as the source filed them. Calls follow the shape of the dose curve; as a rule, active = well fitted inhibition curve with a large enough effect; inconclusive = small, poorly fitted or top-dose-only effect; inactive = flat fitted curve, though single readings scatter.

What follows are molecules tested on CP291 (assay: qHTS profiling for inhibitors of Plasmodium falciparum proliferation (AID 504749; also: nearly all actives have a fitted effect of over 60% in size;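 as to activity, negative = inhibition: 0% = DMSO vehicle and full inhibition = artemisinin control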)). Conditions: P. falciparum in erythrocytes, SYBR Green DNA, 72 h; series mostly up to 28.7 µM; activity, negative = inhibition: at the top concentration.
Summary of the method: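 P. falciparum-infected erythrocytes (0.3% parasitemia, 2.5% hematocrit final) were exposed to compounds for 72 h at 37 C in 5% CO2, then lysed with SYBR Green buffer overnight at room temperature; parasite DNA fluorescence was normalized to artemisinin and DMSO controls.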
Potency is read from the fitted curve at half-maximal effect.

Compound | activity, negative = inhibition | Potency
C=C1C(=CC=C2CCC[C@@]3(C)[C@@H]2CC[C@H]3[C@H](C)CCCC(C)C)C[C@@H](O)C[C@@H]1O | -0.178% (inactive) | 
O=C(COc1ccc(Cl)cc1)OCCNC12CC3CC(CC(C3)C1)C2 | -8.29% (inactive) | 
CCOC(=O)C1=C(C)NC(C)=C(C(=O)OCC)C1c1ccccc1C=CC(=O)OC(C)(C)C |  | 12 µM (active)
O=CCCCC=O | -5.27% (inactive) | 
CCCCC(=O)O[C@]1(C(=O)CO)[C@H](C)C[C@H]2[C@@H]3CCC4=CC(=O)C=C[C@]4(C)[C@@]3(F)[C@@H](O)C[C@@]21C | -6.9% (inactive) | 
O=C1CSC2(CCN(CCCN3c4ccccc4Sc4ccc(Cl)cc43)CC2)N1 |  | 13.5 µM (active)
O=C(O)c1cc(=O)c2c3nc4ccccc4oc-3cc(=O)c2[nH]1 | -20.9% (inactive) | 
O=C(Nc1cccc(C(F)(F)F)c1)c1cc(Br)cc(Br)c1O |  | 12 µM (active)
CC(Cc1ccc(O)c(O)c1)C(C)Cc1ccc(O)c(O)c1 (stereo not given) | -4.58% (inactive) | 
C#C[C@]1(O)CC[C@H]2[C@@H]3CCC4=CCCC[C@@H]4[C@H]3C(=C)C[C@@]21CC | -3.78% (inactive) | 
CCN(CC)CCOc1ccc(-c2nc3cc(Cl)ccc3s2)cc1 | -19.1% (inactive) | 
COC(=O)C1=C(C#N)NC(C)=C(C(=O)OC(C)C)C1c1cccc([N+](=O)[O-])c1 (stereo not given) |  | 16.9 µM (active)
CC1=C(/C=C/C(C)=C/C=C/C(C)=C/CO)C(C)(C)CCC1 | 0.526% (inactive) | 
CC[C@@]1(O)C(=O)OCc2c1cc1n(c2=O)Cc2cc3c([N+](=O)[O-])cccc3nc2-1 |  | 12 µM (active)
Clc1cc(Cl)c(OCC#CI)cc1Cl |  | 8.49 µM (active)
